Data as given in PubChem BioAssay (NCATS).
Inconclusive results are not listed. Activity calls are given as the source filed them. The call rests on the fitted dose curve; in most records, active means well fitted cell-killing curve with a large enough effect; inconclusive means small, poorly fitted or top-dose-only effect, or effect the other way; inactive means flat fitted curve, though single readings scatter.

What was measured:
Assay in all cases: Primary qHTS to identify gynecologic anti-cancer compounds using libraries of approved drugs and bioactive compounds (AID 1345084); further: nearly all actives have a fitted effect of over 55% in size
C33A = conditions: Gynecologic cancer cell panel viability, ATPlite luminescence, 48 h; series mostly up to 57.5 µM
In short: (§1)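 Five-concentration response, 48 h; readout is ATP-driven luciferase luminescence.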

CAOV3 = conditions: Gynecologic cancer cell panel viability, ATPlite luminescence, 48 h; series mostly up to 57.5 µM
In short: as §1

CASKI = conditions: Gynecologic cancer cell panel viability, ATPlite luminescence, 48 h; series mostly up to 57.5 µM
In short: as §1

Es-2 = conditions: Gynecologic cancer cell panel viability, ATPlite luminescence, 48 h; series mostly up to 57.5 µM
In short: as §1

HeLa = conditions: Gynecologic cancer cell panel viability, ATPlite luminescence, 48 h; series mostly up to 57.5 µM
In short: as §1

Hek293T = conditions: Gynecologic cancer cell panel viability, ATPlite luminescence, 48 h, control line for the selectivity index; series mostly up to 57.5 µM
In short: as §1

JEG-3 = conditions: Gynecologic cancer cell panel viability, ATPlite luminescence, 48 h; series mostly up to 57.5 µM
In short: as §1

OV90 = conditions: Gynecologic cancer cell panel viability, ATPlite luminescence, 48 h; series mostly up to 57.5 µM
In short: as §1

PA-1 = conditions: Gynecologic cancer cell panel viability, ATPlite luminescence, 48 h; series mostly up to 57.5 µM
In short: as §1

Tov-21-G = conditions: Gynecologic cancer cell panel viability, ATPlite luminescence, 48 h; series mostly up to 57.5 µM
In short: as §1

Tov112D = conditions: Gynecologic cancer cell panel viability, ATPlite luminescence, 48 h; series mostly up to 57.5 µM
In short: as §1
On the % scale 0 is the no-effect control and ±100 the full control effect.

COc1ccc(CNC(=O)c2sc3nc(C)cc(C)c3c2N)cc1
inactive: Potency (C33A) | Potency (CAOV3) | Potency (CASKI) | Potency (Es-2) | Potency (HeLa) | Potency (Hek293T) | Potency (JEG-3) | Potency (OV90) | Potency (PA-1) | Potency (Tov-21-G) | Potency (Tov112D)

O=S(=O)(c1ccc(S(=O)(=O)n2cnc3ccccc32)cc1)N1CCCCCC1
inactive: Potency (C33A) | Potency (CAOV3) | Potency (CASKI) | Potency (Es-2) | Potency (HeLa) | Potency (Hek293T) | Potency (JEG-3) | Potency (OV90) | Potency (PA-1) | Potency (Tov-21-G) | Potency (Tov112D)

CC(=O)C=C=C1C(C)(C)CC(O[C@@H]2O[C@H](CO)[C@@H](O)[C@H](O)[C@H]2O)CC1(C)O (some centres undefined)
inactive: Potency (C33A) | Potency (CAOV3) | Potency (CASKI) | Potency (Es-2) | Potency (HeLa) | Potency (Hek293T) | Potency (JEG-3) | Potency (OV90) | Potency (PA-1) | Potency (Tov-21-G) | Potency (Tov112D)

CC(=O)c1ccc2c(c1)C(O)C(C(C)(C)O)O2 (centres undefined)
inactive: Potency (C33A) | Potency (CAOV3) | Potency (CASKI) | Potency (Es-2) | Potency (HeLa) | Potency (Hek293T) | Potency (JEG-3) | Potency (OV90) | Potency (PA-1) | Potency (Tov-21-G) | Potency (Tov112D)

CC1=CCC(C(C)(C)O[C@@H]2O[C@H](CO[C@@H]3O[C@@H](C)[C@H](O)[C@@H](O)[C@H]3O)[C@@H](O)[C@H](O)[C@H]2O)CC1 (some centres undefined)
inactive: Potency (C33A) | Potency (CAOV3) | Potency (CASKI) | Potency (Es-2) | Potency (HeLa) | Potency (Hek293T) | Potency (JEG-3) | Potency (OV90) | Potency (PA-1) | Potency (Tov-21-G) | Potency (Tov112D)

CC(C)(C(=O)NCC(F)(F)C(F)(F)F)C(=O)NC1C(=O)Nc2ccccc2-c2ccccc21 (centres undefined)
inactive: Potency (C33A) | Potency (CAOV3) | Potency (CASKI) | Potency (Es-2) | Potency (HeLa) | Potency (Hek293T) | Potency (JEG-3) | Potency (OV90) | Potency (PA-1) | Potency (Tov-21-G) | Potency (Tov112D)

CCCCOC(=O)NC(=O)C1c2ccccc2Oc2ccccc21
inactive: Potency (C33A) | Potency (CAOV3) | Potency (CASKI) | Potency (Es-2) | Potency (HeLa) | Potency (Hek293T) | Potency (JEG-3) | Potency (OV90) | Potency (PA-1) | Potency (Tov-21-G) | Potency (Tov112D)

C=CC1C(OC2OC(CO)C(O)C(O)C2O)OC=C(C(=O)OC)C1CC(=O)OCC1C(C)C(O)CC1C(CO)COC(=O)CC1C(C(=O)O)=COC(OC2OC(CO)C(O)C(O)C2O)/C1=C\C (centres undefined)
inactive: activity change, negative = cytotoxicity (C33A) 0.0118% [at 11.6 µM] | activity change, negative = cytotoxicity (CAOV3) 12.7% [at 11.6 µM] | activity change, negative = cytotoxicity (CASKI) 1.02% [at 11.6 µM] | activity change, negative = cytotoxicity (Es-2) -2.47% [at 11.6 µM] | activity change, negative = cytotoxicity (HeLa) 2.07% [at 11.6 µM] | activity change, negative = cytotoxicity (Hek293T) 1.07% [at 11.6 µM] | activity change, negative = cytotoxicity (JEG-3) 0.819% [at 11.6 µM] | activity change, negative = cytotoxicity (OV90) 16.4% [at 11.6 µM] | activity change, negative = cytotoxicity (PA-1) -12.5% [at 11.6 µM] | activity change, negative = cytotoxicity (Tov-21-G) -4.06% [at 11.6 µM] | activity change, negative = cytotoxicity (Tov112D) -1.58% [at 11.6 µM]

Cc1cc(O)cc(O[C@@H]2O[C@H](CO)[C@@H](O)[C@H](O)[C@H]2O)c1
inactive: Potency (C33A) | Potency (CAOV3) | Potency (CASKI) | Potency (Es-2) | Potency (HeLa) | Potency (Hek293T) | Potency (JEG-3) | Potency (OV90) | Potency (PA-1) | Potency (Tov-21-G) | Potency (Tov112D)

CC(=O)O[C@H]1C[C@@](O)(C(C)C)C2[C@@H](OC(=O)c3ccc(O)cc3)C[C@@]3(C)O[C@H]3C[C@]21C (some centres undefined)
inactive: Potency (C33A) | Potency (CAOV3) | Potency (CASKI) | Potency (Es-2) | Potency (HeLa) | Potency (Hek293T) | Potency (JEG-3) | Potency (OV90) | Potency (PA-1) | Potency (Tov-21-G) | Potency (Tov112D)

O=C(Nc1ccccc1)N1CCN(Cc2ccc3ccccc3n2)CC1
inactive: Potency (C33A) | Potency (CAOV3) | Potency (CASKI) | Potency (Es-2) | Potency (HeLa) | Potency (Hek293T) | Potency (JEG-3) | Potency (OV90) | Potency (PA-1) | Potency (Tov-21-G) | Potency (Tov112D)

CC1(C)CC[C@]2(C(=O)O)CC[C@]3(C)C(=CCC4[C@@]5(C)C[C@@H](O)[C@H](O)C(C)(C)C5CC[C@]43C)C2C1 (some centres undefined)
inactive: Potency (C33A) | Potency (CAOV3) | Potency (CASKI) | Potency (Es-2) | Potency (HeLa) | Potency (Hek293T) | Potency (JEG-3) | Potency (OV90) | Potency (PA-1) | Potency (Tov-21-G) | Potency (Tov112D)

CC(C)=CCC[C@](C)(O[C@@H]1O[C@H](CO[C@@H]2O[C@H](CO)[C@@H](O)[C@H](O)[C@H]2O)[C@@H](O)[C@H](O)[C@H]1O)C1CC[C@]2(C)[C@@H]1[C@H](O)CC1[C@@]3(C)CC[C@H](O[C@@H]4O[C@H](CO)[C@@H](O)[C@H](O)[C@H]4O[C@@H]4O[C@H](CO)[C@@H](O)[C@H](O)[C@H]4O)C(C)(C)[C@@H]3CC[C@]12C (some centres undefined)
inactive: activity change, negative = cytotoxicity (C33A) 0.112% [at 11.6 µM] | activity change, negative = cytotoxicity (CAOV3) 10.1% [at 11.6 µM] | activity change, negative = cytotoxicity (CASKI) 27.8% [at 11.6 µM] | activity change, negative = cytotoxicity (Es-2) -0.241% [at 11.6 µM] | activity change, negative = cytotoxicity (HeLa) -0.531% [at 11.6 µM] | activity change, negative = cytotoxicity (Hek293T) -3.2% [at 11.6 µM] | activity change, negative = cytotoxicity (JEG-3) -5.88% [at 11.6 µM] | activity change, negative = cytotoxicity (OV90) 2.46% [at 11.6 µM] | activity change, negative = cytotoxicity (PA-1) 0.278% [at 11.6 µM] | activity change, negative = cytotoxicity (Tov-21-G) 1.55% [at 11.6 µM] | activity change, negative = cytotoxicity (Tov112D) 0.741% [at 11.6 µM]

OC[C@H]1O[C@@H](O[C@H]2[C@H](OCc3ccccc3)O[C@H](CO[C@@H]3OC[C@@H](O)[C@H](O)[C@H]3O)[C@@H](O)[C@@H]2O)[C@H](O)[C@@H](O)[C@@H]1O
inactive: Potency (C33A) | Potency (CAOV3) | Potency (CASKI) | Potency (Es-2) | Potency (HeLa) | Potency (Hek293T) | Potency (JEG-3) | Potency (OV90) | Potency (PA-1) | Potency (Tov-21-G) | Potency (Tov112D)
